# Assay results: PubChem BioAssay (Tox21)
# Calls of active or inactive are those of the source. A call without a number means that no potency is given here. Calls follow the shape of the dose curve; as a rule, active = well fitted cell-killing curve with a large enough effect in the repeat runs; inconclusive = weak or mixed curves, or effect the other way; inactive = flat fitted curve, though single readings scatter.
# Assay: qHTS assay to identify small molecule HDAC inhibitors - cell viability counter screen (AID 1259365); also: nearly all actives have a fitted effect of over 50% in size
# Settings: HCT-116 viability, CellTiter-Glo ATP luminescence, 2 h; series mostly up to 92.4 µM
# Description: U.S. Tox21 Program National Center for Advancing Translational Sciences [NCATS] NIH Chemical Genomics Center [NCGC] U.S. Environmental Protection Agency [EPA] National Institutes of Environmental Health Sciences [NIEHS] National Toxicology Program [NTP] U.S. Food and Drug Administration [FDA] Tox21 Assay Overview: Histone deacetylases (HDACs) are a group of epigenetic enzymes that regulate gene expression by histone deacetylation. HDACs are capable of introducing epigenetic modifications and such aberrations contribute to the onset and progression of several human diseases, thus making HDACs a popular therapeutic target. For identifying endogenous class I/II HDAC inhibitors a homogenous, luminogenic HDAC I/II cell based assay was used to measure the relative activity of class I and II HDACs from cells. Wild type HCT-116 cells were used to screen Tox21 compound libraries for identifying class I/II HDAC inhibitors.
# Tox21 Assay Protocol Summary: HCT-116 cells were dispensed at 1,500 per well in 5uL of culture medium into white solid bottom 1536-well plates (Greiner Bio-One, Monroe, NC) using a Multidrop Combi (Thermo Scientific, Waltham, MA) dispenser. The assay plates were incubated at 37 C and 5% CO2 for an overnight, and then 23nL of compounds dissolved in DMSO and positive control were transferred using a Pintool station (Wako, San Diego, CA). The assay plates were incubated at 37C and 5% CO2 for 2hr. After compound treatment, 4uL of CellTiter-Glo reagent (Promega Corporation, Madison, WI) was added to each well of the assay plates using Flying Reagent Dispenser (FRD, Aurora Discovery, San Diego, CA) and incubated the assay plates at room temperature for 30min. The luminescence signal was quantified using a ViewLux plate reader (Perkin Elmer, Shelton, CT).
# Potency is read from the fitted curve at half-maximal effect.
row,SMILES,Potency
1,N#CCCO,inactive
2,O=C(CCl)Nc1ccccc1,inactive
3,S=C=Nc1cccc2ccccc12,inactive
4,ClCc1ccc(Cl)cc1Cl,inactive
5,[Hg+2].[I-].[I-],61.1 µM (active)
6,CN(C)CCc1c[nH]c2cccc(O)c12,inactive
7,C[C@H]1CC[C@@H]2[C@@H](C)[C@H]3[C@H](C[C@H]4[C@@H]5CC=C6CC(O[C@@H]7O[C@H](CO)[C@H](O)[C@H](O[C@@H]8O[C@H](CO)[C@@H](O)[C@H](O)[C@H]8O)[C@H]7O[C@H]7O[C@@H](C)[C@H](O)[C@@H](O)[C@H]7O)CC[C@]6(C)[C@H]5CC[C@]34C)N2C1 (stereo not given in full),28.2 µM (active)
8,CCCN(CC)CC1COC2(CCC(C(C)(C)C)CC2)O1 (stereo not given),inactive
9,CC(C)(C)c1ccc(CSc2cnn(C(C)(C)C)c(=O)c2Cl)cc1,inactive
10,O=[N+]([O-])c1ccc(Oc2ccc(C(F)(F)F)cc2[N+](=O)[O-])cc1,inactive
11,CC(C)OC(=O)C(O)(c1ccc(Cl)cc1)c1ccc(Cl)cc1,inactive
12,CCOP(=O)(NC(C)C)Oc1ccc(SC)c(C)c1 (stereo not given),inactive
13,COP(=O)(CCC(=O)NCO)OC,inactive
14,CCN,inactive
15,CCN(CC)c1c([N+](=O)[O-])cc(C(F)(F)F)c(N)c1[N+](=O)[O-],inactive
16,CNC(C)Cc1ccc2c(c1)OCO2 (stereo not given),inactive
17,CC1(C)CC/C(=C/c2ccc(Cl)cc2)C1(O)Cn1cncn1 (stereo not given),inactive
18,CC(C)[C@H](C(=O)OC(C#N)c1cccc(Oc2ccccc2)c1)c1ccc(OC(F)F)cc1 (stereo not given in full),inactive
19,c1ccc(OCC2CO2)cc1 (stereo not given),inactive
20,c1ccc2c(c1)OCC(C1=NCCN1)O2 (stereo not given),inactive

row,SMILES,Potency
1,N#CCCSCCC#N,inactive
2,CC(C)Oc1cccc(NC(=O)c2ccccc2C(F)(F)F)c1,inactive
3,Oc1ccc(C(c2ccc(O)cc2)(C(F)(F)F)C(F)(F)F)cc1,inactive
4,NC(=O)c1ccc(N)nc1,inactive
5,O=C(Cl)c1ccc(Cl)cc1,inactive
6,CC[C@H]1C[C@@H]2C[C@H]3c4[nH]c5ccc(OC)cc5c4CCN(C2)[C@@H]13,inactive
7,Nc1ccc(Sc2ccc(N)cc2)cc1,inactive
8,Oc1ccc(C2(c3ccc(O)cc3)CCCCC2)cc1,inactive
9,ClC(Cl)=C(c1ccc(Cl)cc1)c1ccc(Cl)cc1,inactive
10,CCOC(=O)C1(c2ccccc2)CCN(CCC(C#N)(c2ccccc2)c2ccccc2)CC1,inactive
11,CCCCCCCCCCCCCN1CC(C)OC(C)C1 (stereo not given),inactive
12,Clc1ccc(C(c2ccc(Cl)cc2)C(Cl)(Cl)Cl)cc1,inactive
13,CC(Cl)CN(C)C (stereo not given),inactive
14,O=[N+]([O-])c1cc(Cl)ccc1Cl,inactive
15,Clc1ccc(C(c2ccccc2Cl)C(Cl)(Cl)Cl)cc1 (stereo not given),inactive
16,N#CNC#N,inactive
17,CC(=O)O[C@H]1CC[C@@]2(C)C(=CC[C@@H]3[C@@H]2CC[C@]2(C)C(=O)CC[C@@H]32)C1,inactive
18,Cc1cc(C(F)(C(F)(F)F)C(F)(F)F)ccc1NC(=O)c1cccc(I)c1C(=O)NC(C)(C)CS(C)(=O)=O,inactive
19,CCCCCCCCCCCCCCCCCCn1cc[n+](C)c1,inactive
20,CCC(C)(C)C(=O)OC1=C(c2ccc(Cl)cc2Cl)C(=O)OC12CCCCC2,inactive
